In PubChem BioAssay (EPA / NIEHS):
Results filed as inconclusive are left out. Where a structure was tested more than once in an assay, its records may differ in their call. The source made the active and inactive calls. How the source made its calls, unless noted: active means hit-call score of the fitted dose curve at least 0.9, where 1 is the maximum; inconclusive means response in the unintended direction; inactive means score below 0.9.

Columns and labels:
[1] = read-out: Cytochrome P450 2B6 (Homo sapiens) (UniProt P20813); experiment: CLD_CYP2B6_48hr: CellzDirect (CLD) Gene Expression Assay for xenobiotic metabolism (CYP2B6) at 48 hours (AID 2283699);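 further: actives raise transcript level above DMSO so potency reflects induction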
In short: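 Primary human hepatocytes dosed daily for two days over multiple concentrations, 0.2% DMSO vehicle; CYP2B6 mRNA quantified at 48 h by qNPA chemiluminescence. Induction fitted as gain of signal versus DMSO; cytotoxicity annotated by morphology.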

[2] = read-out: xenobiotic metabolism (CYP1A2), CYP1A2 (gene 1544); experiment: CLD_CYP1A2_48hr: CellzDirect (CLD) Gene Expression Assay for xenobiotic metabolism (CYP1A2) at 48 hours (AID 2283703)
In short: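 Primary human hepatocytes from two donor preparations were dosed daily for two days at multiple concentrations in 0.2% DMSO vehicle. CYP1A2 mRNA was measured at 48 hours by chemiluminescent quantitative nuclease protection assay, with gain of signal fitted versus DMSO and cytotoxicity annotated from morphology.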

[3] = read-out: organic anion transporter (SLCO1B1), SLCO1B1 (gene 10599); experiment: CLD_SLCO1B1_48hr: CellzDirect (CLD) Gene Expression Assay for organic anion transporter (SLCO1B1) at 48 hours (AID 2283707)
In short: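 Primary human hepatocytes from two donor preparations dosed daily for two days with multiple concentrations, 0.2% DMSO vehicle. SLCO1B1 mRNA at 48 h by quantitative nuclease protection assay, chemiluminescence; gain-of-signal fitted versus DMSO.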

[4] = read-out: sulfotransferase (SULT2A), SULT2A1 (gene 6822); experiment: CLD_SULT2A_48hr: CellzDirect (CLD) Gene Expression Assay for sulfotransferase (SULT2A) at 48 hours (AID 2283710);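 further: hits raise SULT2A1 transcript above the 0.2% DMSO vehicle baseline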
In short: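 Primary human hepatocytes (two donor preparations) dosed daily for two days with chemicals at multiple concentrations, vehicle 0.2% DMSO; SULT2A1 mRNA induction at 48 h by quantitative nuclease protection assay, chemiluminescent read-out, fitted for gain of signal versus DMSO.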

[5] = Tanguay_ZF_120hpf_ActivityScore_legacy: (Legacy) Oregon State University Tanguay Lab 120 Hour Post-fertilization zebrafish Assay Score for Activity (AID 2283742);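 on AC50: dechorionated Tropical 5D wild-type zebrafish embryos held singly per well; static exposure from 6 hpf until 120 hpf at 28 °C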
In short: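 Dechorionated Tropical 5D embryos, one per well from 6 hpf, statically exposed to 120 hpf at 28 °C in 0.64% DMSO. Mortality and malformations scored binary by brightfield microscopy; activity score combines 18 endpoints, fitted positively versus DMSO.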

[6] = CEETOX_H295R_MTT_cell_viability: Viability Assessment in the CeeTox HT-H295R MTT Assay (AID 2283718; active means hit-call score of the fitted dose curve at least 0.9, where 1 is the maximum; inactive means score below 0.9)
In short: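 Human H295R adrenal cells, prestimulated 48 h with 10 uM forskolin, were exposed 48 h to chemicals in 0.1% DMSO. Viability was measured in the same wells by MTT (0.5 mg/ml, 4 h, 37 C), absorbance 570/650 nm, as percent of controls.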

[7] = read-out: glucuronosyltransferase (UGT1A1), UGT1A1 (gene 54658); experiment: CLD_UGT1A1_48hr: CellzDirect (CLD) Gene Expression Assay for glucuronosyltransferase (UGT1A1) at 48 hours (AID 2283709);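 further: actives increase expression relative to DMSO so potency refers to induction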
In short: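 Human primary hepatocytes dosed daily for two days (0.2% DMSO vehicle), harvested at 48 h. UGT1A1 mRNA induction measured by quantitative nuclease protection assay with chemiluminescence; gain of signal versus DMSO; cytotoxicity flagged from morphology.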

[8] = CLD_ACTIN_48hr: CellzDirect (CLD) Gene Expression Assay for Baseline Control (Actin) at 48 hours (AID 2283702)
In short: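 Primary human hepatocytes (two donor preparations) dosed daily for two days with ToxCast chemicals at multiple concentrations versus 0.2% DMSO vehicle; harvested at 48 h. Actin mRNA measured as a background control by quantitative nuclease protection assay with chemiluminescence.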

[9] = STM_H9_CystineISnorm_perc: Stemina devTOX quickPredict H9 human embryonic stem cell (hESC)-based Assay for Cystine (CYSS) Metabolite Biomarker, Normalized (AID 2283713; active means hit-call score of the fitted dose curve at least 0.9, where 1 is the maximum; inactive means score below 0.9)
In short: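 H9 hESC, pluripotent; compound 72h, re-dosed q24h with medium change. Last-24h medium → 40% acetonitrile deproteinization → UPLC-HRMS. CYSS area / C13-CYSS standard, then % of 0.1% DMSO median.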

[10] = STM_H9_OrnCyssISnorm_ratio: Stemina devTOX quickPredict H9 human embryonic stem cell (hESC)-based Assay for Ornithine (ORN):Cystine (CYSS) Ratio (AID 2283714)
In short: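 Undifferentiated H9 hESCs exposed 72 h, media and compound replaced every 24 h; final 24-h conditioned media deproteinized and analysed by UPLC-HRMS against C13 spike-ins. Value is the internal-standard-normalized ORN/CYSS ratio versus 0.1% DMSO.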

[11] = read-out: alkyl and aryl transferase (GSTA2), GSTA2 (gene 2939); experiment: CLD_GSTA2_48hr: CellzDirect (CLD) Gene Expression Assay for alkyl and aryl transferase (GSTA2) at 48 hours (AID 2283708);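 further: active means mRNA induction above DMSO vehicle baseline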
In short: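 Primary human hepatocytes dosed daily for two days (0.2% DMSO vehicle), harvested at 48 h. GSTA2 mRNA induction measured by quantitative nuclease protection assay with chemiluminescent imaging, fitted for gain of signal relative to DMSO.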

[12] = ArunA_CellTiter_hNP: Viability Assessment in the ArunA Biomedical's Oris Neural Crest (hNC) Cell Migration Assay (AID 2283753)
In short: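 H9-derived hNP1 neuroprogenitors, 60,000/well on Matrigel, cultured 16 h, then 72 h chemical exposure in test medium. Cell titer via CellTiter Aqueous One; positive-direction fit vs DMSO.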

[13] = ArunA_Migration_hNP: ArunA Biomedical's Oris Neuroprogenitor (hNP) Cell Migration Assay (AID 2283754)
In short: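 Human H9-derived hNP1 neuroprogenitors on Matrigel with LIF/bFGF, plated around seeding stoppers for 16 h at 37C; stoppers removed at start of 72 h chemical exposure. Calcein-AM staining, fluorescence 494/517 nm in detection zone; loss-of-signal vs DMSO; cytochalasin D control.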

[14] = ArunA_Migration_hNC: ArunA Biomedical's Oris Neural Crest (hNC) Cell Migration Assay (AID 2283755)
In short: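 Human H9-derived neural crest stem cells, 60,000/well on Matrigel, 16 h at 37C, then 72 h chemical exposure after seeding-stopper removal. Migration into detection zone read as calcein-AM fluorescence (ex494/em517), relative to DMSO.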

[15] = test system: Thyroperoxidase (TPO), gene 445522; experiment: CCTE_Simmons_GUA_TPO: CCTE's Guaiacol Assay for Thyroperoxidase (TPO) Inhibition, Simmons Lab (AID 2283750)
In short: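 Porcine thyroid microsomes (25 ug) in 200mM potassium phosphate, preincubated 30 s at 37C with compound (8 concentrations, 5 nM–87.5 uM) and 35mM guaiacol; 1mM H2O2 starts reaction. Absorbance change at 450nm over first 80 s; loss of signal versus DMSO, three replicates.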

[16] = read-out: Cytochrome P450 2C19 (Homo sapiens) (UniProt P33261); experiment: CLD_CYP2C19_48hr: CellzDirect (CLD) Gene Expression Assay for xenobiotic metabolism (CYP2C19) at 48 hours (AID 2283700);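 further: fitted upward so actives raise CYP2C19 mRNA above the 0.2% DMSO vehicle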
In short: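 Primary human hepatocytes (two donor preparations) dosed daily for two days, harvested at 48 h; CYP2C19 mRNA induction measured by qNPA chemiluminescence. Gain-of-signal fitted relative to 0.2% DMSO vehicle as baseline.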

[17] = ArunA_CellTiter_hNC: Viability Assessment in the ArunA Biomedical's Oris Neural Crest (hNC) Cell Migration Assay (AID 2283752)
In short: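 Cell titer was measured with the CellTiter Aqueous One reagent after 72 h of chemical dosing. Cells were H9-derived embryonic neural crest stem cells seeded on Matrigel, 60,000 per well, and given 16 h at 37C beforehand.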

Measured: AC50

Chain of Cytochrome P450 2C19 (Homo sapiens) (P33261 whole entry, looked up): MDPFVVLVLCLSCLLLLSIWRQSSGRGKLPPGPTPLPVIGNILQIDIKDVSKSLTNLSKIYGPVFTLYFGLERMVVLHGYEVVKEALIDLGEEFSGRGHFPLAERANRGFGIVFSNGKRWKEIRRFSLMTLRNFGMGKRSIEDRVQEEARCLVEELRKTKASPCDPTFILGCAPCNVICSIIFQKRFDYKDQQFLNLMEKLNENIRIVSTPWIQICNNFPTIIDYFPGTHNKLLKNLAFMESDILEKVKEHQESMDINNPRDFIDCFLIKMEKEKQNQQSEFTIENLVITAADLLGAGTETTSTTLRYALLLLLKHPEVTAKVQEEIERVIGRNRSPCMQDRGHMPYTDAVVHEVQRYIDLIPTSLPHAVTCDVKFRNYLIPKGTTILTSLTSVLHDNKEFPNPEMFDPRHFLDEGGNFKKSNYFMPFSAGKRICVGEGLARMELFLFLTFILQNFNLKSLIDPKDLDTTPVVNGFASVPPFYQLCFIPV

CCOP(=O)(SC(C)CC)N1CCSC1=O (centres undefined)
active: [1] 2.05 µM | [2] 4.51 µM
inactive: [3] | [4] | [5]

CCCSP(=O)(OCC)SCCC
active: [1] 3.82 µM
inactive: [2] | [3] | [4] | [6] | [5]

Nc1c(Cl)cc([N+](=O)[O-])cc1Cl
inactive: [3] | [7] | [4]
active: [1] 6.25 µM | [2] 4.29 µM | [5] 93.6 µM

CCOP(=S)(Oc1cnc(C(C)(C)C)nc1)OC(C)C (centres undefined)
active: [1] 0.427 µM | [2] 2.68 µM | [7] 0.439 µM
inactive: [5]

COP(=O)(OC)C(O)C(Cl)(Cl)Cl (centres undefined)
inactive: [8]

CCOP(=S)(OCC)Oc1cc(C)nc(C(C)C)n1
active: [1] 1.89 µM | [2] 2.77 µM | [9] 73.3 µM | [10] 75.2 µM
inactive: [7] | [4] | [6]

CN(C)[C@@H]1C(=O)C(C(N)=O)=C(O)[C@@]2(O)C(=O)C3=C(O)c4c(O)cccc4[C@@](C)(O)[C@H]3[C@H](O)[C@@H]12
inactive: [1] | [2] | [3] | [11] | [4] | [9] | [10] | [6]
active: [9] 11.6 µM | [12] 4.16 µM | [13] 50 µM | [14] 50 µM

CCOC(=O)COc1cc(-c2nn(C)c(OC(F)F)c2Cl)c(F)cc1Cl
inactive: [2] | [4] | [6]
active: [1] 13.5 µM

CCOC(=O)CC(SP(=O)(OC)OC)C(=O)OCC (centres undefined)
active: [1] 20 µM
inactive: [2] | [3] | [11] | [4] | [5] | [15]

CNC(=O)ON=C(SC)C(=O)N(C)C
inactive: [16] | [8] | [2] | [7] | [6]

Cc1cc(C2CC2)nc(Nc2ccccc2)n1
active: [1] 1.09 µM | [2] 3.97 µM
inactive: [4]

Nc1nc(N)nc(NC2CC2)n1
inactive: [8] | [11] | [6] | [5]

CC1=NNC(=O)N(/N=C/c2cccnc2)C1
active: [2] 8.29 µM
inactive: [16] | [8] | [9] | [17] | [13] | [14]

N#CSCSC#N
inactive: [8] | [2] | [11] | [4]
active: [9] 7.75 µM | [10] 14.2 µM | [5] 17.9 µM

CCOP(=S)(OCC)Oc1ccc([N+](=O)[O-])cc1
inactive: [6] | [5]
active: [1] 1.13 µM | [2] 2.97 µM | [7] 2.67 µM | [4] 5.32 µM

CN(C)C(=O)Nc1cccc(C(F)(F)F)c1
active: [1] 3.69 µM | [2] 1.96 µM
inactive: [3] | [4] | [9] | [10] | [6] | [5]

CCCSP(=O)(OCC)Oc1ccc(Br)cc1Cl (centres undefined)
inactive: [3] | [4] | [6] | [5]
active: [1] 3.63 µM | [2] 4.26 µM

O=[N+]([O-])c1cc(C(F)(F)F)c(Cl)c([N+](=O)[O-])c1Nc1ncc(C(F)(F)F)cc1Cl
inactive: [1] | [11] | [4] | [17] | [12] | [14]
active: [2] 0.499 µM | [9] 16.4 µM | [10] 15.2 µM

C#CCC1=C(C)C(OC(=O)C2C(C=C(C)C)C2(C)C)CC1=O (centres undefined)
active: [1] 4.91 µM | [2] 20 µM | [7] 3.87 µM
inactive: [3] | [11] | [4] | [6]
